Data published in PubChem BioAssay (EPA / NIEHS).
Records with an inconclusive call do not appear. Calls of active or inactive are those of the source. Rule for the calls: active = hit-call score of the fitted dose curve at least 0.9, where 1 is the maximum; inconclusive = response in the unintended direction; inactive = score below 0.9.

Each compound was assayed against human Constitutive Androstane Receptor (CAR), NR1I3 (gene 9970) (UniProt Q14994) (assay: NVS_NR_hCAR_Antagonist: NovaScreen (NVS) Nuclear Receptor Binding Assay for human Constitutive Androstane Receptor Antagonism (CAR) (AID 2283344)).
Description: NVS_NR_hCAR_Antagonist is a biochemical, single-readout assay that uses extracted gene-proteins in a cell-free assay. Measurements were taken 1 hour after chemical dosing in a 384-well plate.NVS_NR_hCAR_Antagonist is one of one assay component(s) measured or calculated from the NVS_NR_hCAR_Antagonist assay. It is designed to make measurements of fluorescent resonance energy transfer, a form of binding reporter, as detected with fluorescent resonance energy transfer signals by Time-Resolved Fluorescence Resonance Energy Transfer (TR-FRET) technology.Data from the assay component NVS_NR_hCAR_Antagonist was analyzed into 1 assay endpoint. This assay endpoint, NVS_NR_hCAR_Antagonist, was analyzed in the positive analysis fitting direction relative to DMSO as the negative control and baseline of activity. Using a type of binding reporter, loss-of-signal activity can be used to understand changes in the binding as they relate to the gene NR1I3. Furthermore, this assay endpoint can be referred to as a primary readout, because the performed assay has only produced 1 assay endpoint. To generalize the intended target to other relatable targets, this assay endpoint is annotated to the nuclear receptor intended target family, where the subfamily is non-steroidal.
Binding assays used specific radioligands (tritiated, iodinated) with non-radioactive competitive displacement ligands in agonist or antagonist protocols (as indicated) and various reference compounds and inhibitors to titrate specific binding to receptors and transporters. Most enzyme assays (CYPs, kinases, phosphatases, proteases, HDACs) used recombinant protein and specific substrates (fluorescence mostly, some colorimetric and radioactive) and inhibitors, followed by a biochemical separation of substrate and product. All assays for the biochemical HTS were initially run in duplicate at a single concentration (10 uM for CYP450 assays and 25 uM for all others). […] Each assay was run with positive and negative controls, and concurrent controls on every plate. The follow-up (secondary) screen tested active chemical-pairs in concentration series, as well as a few additional assays not tested in the primary screen, some selected negative inactives, and several cases re-run in the concentration series for confirmatory purposes.

Chain of human Constitutive Androstane Receptor (CAR), NR1I3 (gene 9970) (Q14994 whole entry, looked up): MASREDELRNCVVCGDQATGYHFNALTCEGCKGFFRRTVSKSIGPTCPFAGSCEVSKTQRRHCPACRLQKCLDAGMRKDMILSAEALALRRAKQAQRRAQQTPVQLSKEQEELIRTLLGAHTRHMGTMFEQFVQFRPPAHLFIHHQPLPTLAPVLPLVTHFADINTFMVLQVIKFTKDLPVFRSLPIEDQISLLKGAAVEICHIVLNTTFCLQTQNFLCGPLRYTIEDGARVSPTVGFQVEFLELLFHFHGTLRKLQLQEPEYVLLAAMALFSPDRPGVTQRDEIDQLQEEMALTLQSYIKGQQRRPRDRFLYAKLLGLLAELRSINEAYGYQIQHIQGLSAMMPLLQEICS

SMILES | outcome | AC50
CCC(C)(CC)c1cc(NC(=O)c2c(OC)cccc2OC)on1 | inactive | 
Oc1ccc(C(c2ccc(O)cc2)(C(F)(F)F)C(F)(F)F)cc1 |  | 2.29 nM (active)
O=S(=O)(O)C(F)(F)C(F)(F)C(F)(F)C(F)(F)C(F)(F)C(F)(F)F | inactive | 
ClC1=C(Cl)[C@]2(Cl)[C@@H]3[C@@H](Cl)[C@H]4O[C@H]4[C@@H]3C1(Cl)C2(Cl)Cl | inactive | 
CCCN(CCC)N=O | inactive | 
Cc1cc2c3c(c1)C(c1ccccc1)=N[C@@H](NC(=O)c1ccncc1)C(=O)N3CC2 | inactive | 
CCNc1nc(NC(C)C)nc(SC)n1 | inactive | 
c1cc2ccc3cccc4ccc(c1)c2c34 | inactive | 
CC1=C2C[C@H]3[C@@H](CC=C4C[C@@H](O)CC[C@@]43C)[C@@H]2CC[C@]12O[C@@H]1C[C@H](C)CN[C@H]1[C@H]2C | inactive | 
CCCCCCCCCc1ccc(O)cc1 | inactive | 
